Data as given in PubChem BioAssay (Tox21).
Active and inactive are the calls of the source. The call rests on the fitted dose curve; in most records, active means well fitted curve in the direction sought with a large enough effect in the repeat runs; inconclusive means weak or mixed curves; inactive means flat fitted curve, though single readings scatter.

Test: qHTS assay to test for compound auto fluorescence at 460 nm (blue) in HEK293 cells (AID 720678)
Details: blue autofluorescence 405/460 nm; series mostly up to 91.3 µM
Text: National Center for Advancing Translational Sciences [NCATS]
NIH Chemical Genomics Center [NCGC]
U.S. Environmental Protection Agency [EPA]
National Institutes of Environmental Health Sciences [NIEHS]
National Toxicology Program [NTP]
U.S. Food and Drug Administration [FDA]
Compound auto fluorescence often interferes with screening of the compound library against various biological targets and signaling pathways. Some of these compounds may have fluorophoric properties. Such properties may interfere with the assay outputs resulting in false positives and/or negatives. To decrease such complications and ensure the compound activities are relevant in terms of biological response, the Tox21 10K compound library was screened for auto fluorescence.
From the fluorophores used as reporter signals in our screening assays, the auto fluorescence equivalencies of compounds against three fluorophores have been evaluated: Triamterene, Fluorescein and Rose Bengal sodium for blue, green and red fluorescence, respectively. The fluorescence intensities were measured using Excitation/Emission wavelengths at 405/460nm, 485/535nm and 540/590nm for blue, green and red labels, respectively. This assay includes the blue fluorescence data.
Tox21 Assay Protocol Summary:
2,000 HEK293 cells in 5 uL of culture medium containing 10% dialyzed FBS per well were dispensed into black wall/clear bottom 1536-well plates using a Multidrop Combi Dispenser (Thermo Scientific). The assay plates were incubated for 4-5 hr at 37C to allow cell attachment to the well bottom, followed by the transfer of 23 nL compound or DMSO vehicle by a pintool work station (Kalypsys, San Diego, CA). After the assay plates were incubated overnight at 37C and 5% CO2, fluorescence intensities in the assay plates were measured by an Envision (PerkinElmer, Shelton, CT) plate reader using three labels for measuring blue, green and red fluorescence at […] 460, 535 and 590nm respectively.

Structure (SMILES) | outcome
CC1(C)O[C@@H]2C[C@H]3[C@@H]4C[C@H](F)C5=CC(=O)C=C[C@]5(C)[C@@]4(F)[C@@H](O)C[C@]3(C)[C@]2(C(=O)CO)O1 | inactive
COC(=O)C(C)Oc1ccc(Oc2ncc(C(F)(F)F)cc2Cl)cc1 (stereo not given) | inactive
C[C@]12C=CC(=O)C=C1CC[C@H]1[C@@H]3C[C@@H](O)[C@](O)(C(=O)CO)[C@@]3(C)C[C@H](O)[C@@]12F | inactive
OC[C@H]1O[C@@H]2O[C@H]3[C@H](O)[C@@H](O)[C@@H](O[C@H]4[C@H](O)[C@@H](O)[C@@H](O[C@H]5[C@H](O)[C@@H](O)[C@@H](O[C@H]6[C@H](O)[C@@H](O)[C@@H](O[C@H]7[C@H](O)[C@@H](O)[C@@H](O[C@H]1[C@H](O)[C@H]2O)O[C@@H]7CO)O[C@@H]6CO)O[C@@H]5CO)O[C@@H]4CO)O[C@@H]3CO | inactive
CCOC(=O)C(C)Oc1ccc(Oc2cnc3cc(Cl)ccc3n2)cc1 (stereo not given) | inactive
CCC(=O)O[C@H]1[C@H](O[C@@H]2[C@@H](C)[C@H](O[C@H]3C[C@@](C)(OC)[C@@H](O)[C@H](C)O3)[C@@H](C)C(=O)O[C@H](CC)[C@@](C)(O)[C@H](O)[C@@H](C)C(=O)[C@H](C)C[C@@]2(C)O)O[C@H](C)C[C@@H]1N(C)C | inactive
CC(C)[N+](C)(CCOC(=O)C1c2ccccc2Oc2ccccc21)C(C)C | inactive
C/C=C/C(=O)N(CC)c1ccccc1C | inactive
Nc1ccc(O)c(N)c1 | inactive
C=CCOC(=O)C(=C)C | inactive
CCc1cccc2c3c([nH]c12)C(CC)(CC(=O)O)OCC3 (stereo not given) | inactive
CCCCCCC(C)O (stereo not given) | inactive
CC(=O)Oc1c(C)c(C)c2c(c1C)CC[C@@](C)(CCC[C@H](C)CCC[C@H](C)CCCC(C)C)O2 | inactive
FC(F)(F)C(Cl)Br (stereo not given) | inactive
CCCCCC=O | inactive
CC(=O)[C@H]1CC[C@H]2[C@@H]3CC=C4C[C@@H](O)CC[C@]4(C)[C@H]3CC[C@]12C | inactive
CN1CCOCC1 | inactive
ClC/C=C/CCl | inactive
COc1ccc(-c2coc3cc(O)cc(O)c3c2=O)cc1 | inactive
CC[C@]12CCCN3CCc4c(n(c5ccccc45)[C@@](O)(C(=O)OC)C1)[C@@H]32 | inactive

Structure (SMILES) | outcome
OCCNCCO | inactive
C[C@]12CC[C@@H]3c4ccc(O)cc4CC[C@H]3[C@@H]1CC[C@@H]2O | inactive
CC(=O)Nc1ccc2c(c1)Cc1cc(NC(C)=O)ccc1-2 | inactive
Cc1ccc(C)c(O)c1 | inactive
Nc1ccc(N)c(Cl)c1 | inactive
O=C(O)COCCN1CCN(C(c2ccccc2)c2ccc(Cl)cc2)CC1 (stereo not given) | inactive
NC[C@H](O)c1ccc(O)c(O)c1 | inactive
COc1ccc2nc(N)sc2c1 | inactive
C1COCCN1 | inactive
c1ccc2c(c1)ccc1cc3c(ccc4ccccc43)cc12 | inactive
O=C(O)CCCC(=O)O | inactive
CC(=O)OC(C)C | inactive
CC(=O)Oc1ccc(C(c2ccc(OC(C)=O)cc2)c2ccccn2)cc1 | inactive
C=CC(C)(O)CCC=C(C)C (stereo not given) | inactive
COc1ccc(C(=O)c2ccccc2O)c(O)c1 | inactive
CN(C)C | inactive
O=C1CCc2ccccc2O1 | inactive
Oc1ccc(C(c2ccc(O)cc2)C(Cl)(Cl)Cl)cc1 | inactive
CCCCCC1C(=O)CCC1CC(=O)OC (stereo not given) | inactive
COC(=O)c1ccc(C)cc1 | inactive
